Screening results: PubChem BioAssay, several laboratories
This is a sample that favours compounds with a hit; in the whole collection about 4.2% have one here.
GDH-TPI counter: inhibits GDH-TPI coupling enzymes, artifact for Mtb FBA screen; GDH-TPI coupled enzyme counterscreen, NADH absorbance; inhibition, % at 4.8 µM; 360,000 tested, 1.2% active
CCHFV vOTU inh: CCHFV vOTU protease inhibition; Pep-AMC fluorescence; inhibition, % at 11.5 µM; 370,000 tested, 0.55% active; AID 651958
RecA splice inh: inhibitors of M. tuberculosis RecA intein splicing | P9WHJ3 | cell-free RecA intein splicing, fluorescence | 290,000 tested, 0.75% active | inhibition, % (no concentration beside the values); in the data active = inhibition above about 30%
FBA Mtb inh: inhibits M. tuberculosis FBA enzyme. purified M. tuberculosis FBA, fluorescence read-out. inhibition, % at 1 µM. 360,000 tested, 2.3% active. AID 588726; in the data active = inhibition above about 27%
Hits are given with their value; n = inactive; x = no result shown; + = active, no number. Cut-off read from the data, not from the text of the source, unless noted: active = inhibition above about 30%; inactive = the rest.

SMILES | GDH-TPI counter | CCHFV vOTU inh | RecA splice inh | FBA Mtb inh
CS(=O)(=O)c1sc2nc(-c3cccs3)cc(-c3ccccc3)c2c1N | 31 | n | n | n
O=C(CC1OC(=O)c2ccccc21)c1ccco1 (centres undefined) | 41.4 | n | n | n
CC12CN3CCN(CC(C3)/C1=N\N=C1/C3CN4CCN(C3)CC1(C)C4)C2 | n | n | n | 113.3
O=C(CCN1C(=O)c2ccccc2C1=O)Oc1ccc2ccccc2c1 | n | n | n | n
O=C(NCc1cccs1)c1cccn2c(=O)c3sccc3nc12 | 31 | n | n | n
O=C1c2cccnc2-c2ncccc21 | n | n | n | n
O=C(N/N=C\C=C\c1ccco1)c1cncc(Br)c1 | 34 | n | n | n
CCNc1ccc(C(=O)OCC(=O)Nc2cc(C)on2)cc1[N+](=O)[O-] | n | n | x | n
Cc1nc(-c2cnn(-c3ccccc3)c2)c2cc(C)oc2n1 | n | n | n | 119
CC(C)=CCN1CCN(Cc2cccc3nccnc23)CC1CCO (centres undefined) | 31 | n | n | n
CSc1sc(-c2n[nH]c(=S)n2C)c2c1C=CCC2 | n | n | n | n
COc1ccc(/C=C/C(=O)Nc2cccc(C(C)=O)c2)cc1 | 33.3 | n | n | n
O=C(N/N=C/C=C/c1ccccc1)c1cccnc1 | n | n | n | n
Nc1ccc2nn(-c3cc([N+](=O)[O-])ccc3O)nc2c1 | n | n | n | n
Cc1ccc(NC(=O)CSc2nnc(CNC(=O)c3ccco3)o2)cc1Cl | n | n | n | n
Cc1nc2ccc(NC(=S)N3CCCC3)cc2nc1C | n | n | n | n
CCC(=O)Oc1ccc(C(=O)Nc2cccc(C(=O)c3ccccc3)c2)cc1 | n | n | 35.9 | n
Cc1cc(=O)[nH]c2cc(O)ccc12 | n | n | n | +
CCCc1cc(NCCOCCO)n2c(nc3ccccc32)c1C#N | n | n | x | +
COc1ccc(C=NNC(=S)NN=Cc2ccc(OC)c(OC)c2)cc1OC | 64 | n | x | n
Cc1ccc(CN2CCSc3ccc(C(=O)NC4CCN(Cc5ccccc5)CC4)cc32)cc1 | n | n | n | n
Cc1ccc(-c2cc(C(F)F)nc(N3CCOCC3)n2)cc1 | n | n | n | n
O=C1OC(Cc2ccccn2)C(=O)C1=C1SCCS1 (centres undefined) | 41 | n | n | n
O=C(N/N=C/c1c(Cl)nc2ccccn2c1=O)c1cccnc1 | 31.2 | n | n | n
O=C(N/N=C/C=C\c1ccco1)c1cccnc1 | 33 | n | n | n
SMILES | GDH-TPI counter | CCHFV vOTU inh | RecA splice inh | FBA Mtb inh
CCCCCOC(=O)c1c(N)n(CCOC)c2nc3ccccc3nc12 | n | n | n | +
COc1ccc2oc(C)c(C(N)=O)c2c1 | n | n | n | n
NC(=O)c1nsc(C(=O)N(CC(=O)NC2CCCCC2)Cc2ccc(F)cc2)c1N | n | n | x | n
COc1ccc(-n2c(C)cc(C=O)c2C)cc1Cl | n | n | n | n
CCCC1Cc2[nH]c(=O)c(C#N)cc2CO1 (centres undefined) | n | n | n | 126
COc1cc(C(=O)N/N=C/c2cn(Cc3cccc(F)c3)c3ccccc23)ccc1O | 35.2 | n | n | n
O=C(NCCc1ccccc1)c1ccc(Cl)cc1[N+](=O)[O-] | n | n | n | n
CCc1nc2ccc(C(=O)NCc3ccc4c(c3)OCO4)cn2c1N(C)Cc1ccc(OC)cc1 | n | n | x | n
COc1ccc2nc(C)cc(Nc3ccc(C(=O)O)cc3)c2c1 | n | x | n | n
CCOC(=O)N1CCC(Nc2c(-c3ccc(C)cc3)c(=O)c2=O)CC1 | 36.3 | n | n | n
Nc1ccc(Cl)cc1C(=O)OCC(=O)NC1CCS(=O)(=O)C1 (centres undefined) | n | n | n | 90
COc1ccc(CN2C[C@@]3(O)CC[C@@H](O)[C@@H](OC)[C@@H]3[C@@]2(C)[C@H](O)CC=C(C)C)cc1 | x | n | x | x
COc1cc2c(cc1OC)CN(C(=O)C1CCCN(C(=O)c3ccc(Cl)cc3)C1)CC2 (centres undefined) | n | n | x | n
COC(=O)[C@]12CCCCC=C1N(Cc1ccc3c(c1)OCO3)C(=O)[C@H](CC(=O)NCc1ccc(OC)c(OC)c1)C2 | x | n | x | x
CC(C)C[C@@H]1CN(CCCC[C@H]2CNC(=O)C(=O)N2CCC2CCCCC2)C(=O)C(=O)N1CCc1ccc(O)cc1 | x | n | x | x
Cc1ccc(N(C(=O)c2csnn2)C(C(=O)NC2CCCCC2)c2cccnc2)cc1 (centres undefined) | n | n | n | n
COc1ccc(-c2nc3ccc(C)cn3c2Cc2ccccc2)cc1OC | x | n | x | 90
O=c1[nH]cnc2c1ncn2-c1ccc(Cl)cc1 | n | n | x | n
CCOC(=O)c1c(-c2cccs2)csc1NC(=O)CC(C)C | n | n | n | n
O=C(CSc1ncnc2sccc12)NCc1ccc2c(c1)OCO2 | n | n | x | n
